Results from the supplement of paper PMC11417369.
Whole data set: some 25,000 sequences, median “ln(normalized median fluorescence intensity)” near 9.7, cut for the highest 2% near 11. The entries come from a sample that favours the highest values as a whole.

Test system: PfAP2-HC AP2 domain (GST-tagged)
Assay: gcPBM binding intensity (ln(normalized median fluorescence intensity)); higher = stronger DNA binding
Outline: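 Binding of GST-tagged P. falciparum DNA-binding domains, expressed in E. coli and used at about 25 μg on average, was carried out for 1 h in 1× PBS containing 1% milk, 0.2 mg/ml BSA, 0.5% salmon testes DNA and 0.03% Triton X-100. The target was an Agilent 4 × 180k array of primer-extended double-stranded 36-bp intergenic genomic probes plus negative controls, read with Alexa488 anti-GST antibody at 488 nm. Binding intensity is the highest Masliner-normalised natural-log median intensity across replicate spots of either probe orientation.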

First: AATAACCACAGACACACACACATATAAATATAAATA [CACACA_site7631]
Second: TATAAATATAAATACACACACACATCAATACAGATA [CACACA_site5850]
The “gcPBM binding intensity (ln)” value of the first is lower: 10.9 for the first, 11 for the second.

Going from “GGATATAACAGACACACACACACATATAAATATATT [CACACA_site7866]” to “ATTTCATACAGACACACACACAAACAAACATATATA [CACACA_site979]”, the “gcPBM binding intensity (ln)” value rises from 10.6 to 11.2.

Compared with “TATAAATACAGATACACACACACACCGATATATATA [CACACA_site5271]”, “TAAATAAATACATACACACACATACAGATATATATA [CACACA_site5690]” is higher in “gcPBM binding intensity (ln)” value: 10.4 for the first, 10.5 for the second.

First: TATATACTCAAACACACACACACATACACAGACATA [CACACA_site5025]
Second: TACAGATACAGATACACACACACACCGAAATAAATA [CACACA_site4865]
The “gcPBM binding intensity (ln)” value of the first is lower: 10.7 for the first, 11 for the second.

First: TATACAGATATATATACACACATATATATAAATACA [CACACA_site4383]
Second: ATTTTTTCTTTTTTTTTTCCGTTTTTTTGGACATTT [CACACA_negctrl_site1174]
The “gcPBM binding intensity (ln)” value of the first is higher: 9.97 for the first, 9.75 for the second.

First: TAAATATATATATATAGTACAATATAATTATGATAT [XGTACX_site258]
Second: AAAAAAAAAATATCATGTACAAATATAATAAAATTT [XGTACX_site3896]
The “gcPBM binding intensity (ln)” value of the first is lower: 9.75 for the first, 9.79 for the second.

Compared with “TATATTTAAGTACATAAATAAGCCCATTTACATACA [CACACA_negctrl_site1224]”, “AATAATAATGCTTTAACTTTGTTGTTATTTAGAATA [CACACA_negctrl_site1144]” is higher in “gcPBM binding intensity (ln)” value: 9.37 for the first, 9.44 for the second.

First: AATAGCTAGCTGTGCACACAAACATATTTTCCAAAT [CACACA_site880]
Second: AGGTTATATATGAACAAAAATAAAATATTCATAGGC [TGCATGCA_negctrl_site46]
The “gcPBM binding intensity (ln)” value of the first is higher: 9.91 for the first, 9.77 for the second.

First: AAATAAATACTAGGCACACACACATATATATATATA [CACACA_site2079]
Second: ATAAATACTAGGCACACACACATATAGATTTATATA [CACACA_site7064]
The “gcPBM binding intensity (ln)” value of the first is higher: 11 for the first, 10.8 for the second.

First: TAAACAGACATATAAACACACATACATACATACATA [CACACA_site7215]
Second: AAAAAAAACAGACACACACACACATATACATACATA [CACACA_site2665]
The “gcPBM binding intensity (ln)” value of the first is lower: 10.2 for the first, 11.5 for the second.

First: ATAAATACTAGGCACACACACATATATATATATATA [CACACA_site2080]
Second: AAAAAACACAGACACACACACATATACATACATACA [CACACA_site2666]
The “gcPBM binding intensity (ln)” value of the first is lower: 10.4 for the first, 10.7 for the second.

First: TGTTTCTAAGAATTTACACACAAAATATTTCTACAT [CACACA_site7846]
Second: TTTATTTATTAAGAATGTACATGTATTTGTTAAATA [XGTACX_site4465]
The “gcPBM binding intensity (ln)” value of the first is higher: 9.9 for the first, 9.4 for the second.

Going from “CGCACACGCAGACACACACACACATATAAATAAATA [CACACA_site7101]” to “ATTTGGCATAGACACACACACACACGCACGCACATA [CACACA_site6424]”, the “gcPBM binding intensity (ln)” value rises from 10.8 to 11.1.

Going from “AAAAATTTGGCATACACACACACACGCACACGCACA [CACACA_site6422]” to “TCTCATAGTAGACACACACACACACGCACATATATA [CACACA_site6916]”, the “gcPBM binding intensity (ln)” value rises from 10.6 to 11.3.

Going from “CACATACACATACACATACACACGCATAGAAACATA [CACACA_site2136]” to “AAATTTGGCAGACACACACACACACGCACACGCACA [CACACA_site6423]”, the “gcPBM binding intensity (ln)” value rises from 10.5 to 11.5.

First: CATAGATACATACACGCACACACATATATATATATA [CACACA_site13]
Second: TATACACATAGACACACACACATACACGCACATACA [CACACA_site6908]
The “gcPBM binding intensity (ln)” value of the first is lower: 10.3 for the first, 10.7 for the second.

Going from “TATCTCATAGTATACACACACACACGCGCACATATA [CACACA_site6917]” to “TCAAGTTTATATTAACTATTTATGAAAAAAAAAAGA [CACACA_negctrl_site902]”, the “gcPBM binding intensity (ln)” value falls from 10.5 to 9.38.

Going from “ATTTTATATACACTTTGTACTTATTTTATTCTTCTT [XGTACX_site4200]” to “TAATATATTTATAAGTGTACACATTATATAAATCCC [XGTACX_site8875]”, the “gcPBM binding intensity (ln)” value falls from 9.93 to 9.64.

First: ATCCATTATTTTTGTTGTACGGGTAACTTTAAAAAG [XGTACX_site2226]
Second: ATGAATAATTAATGATGTACTTAAAAAAAAAAATAT [XGTACX_site6346]
The “gcPBM binding intensity (ln)” value of the first is lower: 9.5 for the first, 9.53 for the second.

Compared with “TATATAGCTAAAAACACACAAATATGTACACATAAA [CACACA_site7665]”, “ATGAACATATCAATTCTCAAAATAGGATGAGAGCAT [CACACA_negctrl_site230]” is lower in “gcPBM binding intensity (ln)” value: 9.88 for the first, 9.6 for the second.

Compared with “ATCATAAATATAGCAACACACGGATTACATAAAATA [CACACA_site2796]”, GTGGTTATATATTAAGTGCATATTATAATTTTAAAC is lower in “gcPBM binding intensity (ln)” value: 9.85 for the first, 9.52 for the second.

Compared with “TATGTGAATATAATCACACACAATACGGAAAGAGAC [CACACA_site7311]”, “TATGTGAATATAATCACACACAATACGGAAACCCAC [CACACA_site2725]” is lower in “gcPBM binding intensity (ln)” value: 11.2 for the first, 9.99 for the second.

With “AATATGTGAATATAATCACACACAATACGGAAACAC [CACACA_site8875]” the “gcPBM binding intensity (ln)” value was 10.7.
